Assay results from PubChem BioAssay (NCI).
Values joined by “and” are separate entries in the source; they are usually repeats but may differ in a detail not shown here. Equal values may be shown once. This is part of a sample that, as a whole, favours compounds with a hit. Of some 83,000 tested, about 20% had one in any assay.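 A percent growth of 40 corresponds to 60% growth inhibition; 0 means no net growth; -100 means all cells died. Active threshold: below 10.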 Active and inactive are the calls of the source.

Tested on: MDA-MB-468 breast
Experiment: NCI-60 one-dose screen, 48 h (100 = growth as untreated, 0 = no growth, -100 = all killed)
Settings: 10 µM unless noted

SMILES | growth
CCC(C)[C@H]1O[C@]2(CC[C@@H]1C)C[C@@H]1C[C@@H](C/C=C(\C)[C@@H](OC3C[C@H](OC)C(O[C@H]4C[C@H](OC)[C@@H](O)[C@H](C)O4)[C@H](C)O3)[C@@H](C)/C=C/C=C3\CO[C@@H]4[C@H](O)C(C)=C[C@@H](C(=O)O1)[C@]34O)O2 (stereo not given in full) | 10.5% (inactive)
CCCCSCC(=O)c1ccccc1 | 113% (inactive)
Cc1ccc(-c2nc3c(N=Nc4ccc(S(N)(=O)=O)cc4)c(N)nn3c(N)c2C#N)cc1 | 5.87% (active)
CCCCCC/C=C1\CCC(CN2CCCC2)C1=O (stereo not given) | 73.2% (inactive)
O=C(O)c1ccccc1C(=O)OC1CCCC2CCCC21 (stereo not given) | 102% (inactive)
CN1CCN(Cc2ccc(NC(=O)c3cncc(C#Cc4cnccc4C(F)(F)F)c3)cc2C(F)(F)F)CC1 | 84.4% (inactive)
Nc1c(N)c2ccccc2c2ccccc12 | 103% (inactive)
CNC(=O)c1cc(Oc2ccc3c(c2)sc2nc(-c4cc(C(F)(F)F)cc(C(F)(F)F)c4)cn23)ccn1 | 4.64% (active)
c1ccc2cc(C[n+]3ccn(CCCCCCCn4cc[n+](Cc5ccc6ccccc6c5)c4)c3)ccc2c1 | -2.76% (active)
NC(=O)N1CCOCC1 | 111% (inactive)
COC(=O)Nc1nc2ccc(C(=O)c3ccc(N(C)C4COC4)cc3)cc2[nH]1 | -8.89% (active)
COc1cc2cc(Oc3ccc(NC(=O)c4cc(C(F)(F)F)cc(C(F)(F)F)c4)cc3)c(C)nc2cc1OC | 22.8% (inactive)
Nc1nc(Nc2cc(Cl)cc(Cl)c2)nn1S(=O)(=O)c1ccc2ccccc2c1 | 66.3% (inactive)
CCOC(=O)C/C(=N\Nc1cc(=O)[nH]c2ccc(Cl)cc12)C(=O)OCC | 98.6% (inactive)
COC(=O)c1ccc2c(c1)NC(=O)[C@@H]1CCCN21 | 109% (inactive)
COc1ccc(NC(=O)Cn2cc(CN3C(=O)c4ccc([N+](=O)[O-])cc4C3=O)nn2)cc1 | 110% (inactive)
CCOc1ccc2cc(-c3nn(CC4CCN(C)CC4)c4ncnc(N)c34)ccc2c1 | 85.6% (inactive) and 42% (inactive)
CCOC(=O)/C(=C\c1ccc2ccccc2c1)P(=O)(OCC)OCC | -13.1% (active)
CN(C)C(=O)Oc1cccc([N+](C)(C)C)c1 | 102% (inactive)
CN(C)c1ccc([C@@H](C(=O)Nc2cccc([N+](=O)[O-])c2)N(C(=O)c2cc3ccccc3[nH]2)c2cccc([N+](=O)[O-])c2)cc1 | 97.8% (inactive)

SMILES | growth
CCN(CC)CCNc1ccc(CO)c2sc3ccccc3c(=O)c12 | -41.4% (active)
O=C(Nc1ccc(Oc2ccc(F)cc2)c(Cl)c1)c1cnccn1 | 31.8% (inactive)
O=C(C(=O)N1CCOCC1)c1cn(CCCn2cc(C(=O)C(=O)N3CCOCC3)c3ccccc32)c2ccccc12 | 109% (inactive)
C#COc1cccc(Nc2ncnc3cc(NC(=O)[C@@H](C)Cl)ccc23)c1 | 12% [6.25 µM] (inactive)
Cc1cc(-c2ccc(NS(=O)(=O)c3ccccc3)c(C)c2)ccc1NS(=O)(=O)c1ccccc1 | 80.4% (inactive) and 101% (inactive)
CN1C[C@@H](c2ccc(Cl)cc2)[C@]2(NC(=S)N(c3ccc(F)c(Cl)c3)C2=O)[C@@]12C(=O)NC1C=CC(Cl)=C[C@H]12 (stereo not given in full) | 48.8% (inactive)
CCNC(=O)Oc1ccc[nH]c1=O | 86.9% (inactive)
CC[C@@H](C[C@H](CCO)c1ccccc1)c1cc2ccccc2o1 | 107% (inactive)
C=C(C)[C@@H]1CC[C@]2(C(=O)NS(=O)(=O)c3ccccc3)CC[C@]3(C)[C@H](CC[C@@H]4[C@@]5(C)CC[C@H](OC(=O)NS(=O)(=O)c6ccccc6)C(C)(C)[C@@H]5CC[C@]43C)[C@@H]12 | 25.8% (inactive)
Cc1ccc2c(n1)C(=O)C(Cl)=C(Nc1cccc(C(F)(F)F)c1)C2=O | -65.2% (active)
Cc1ccc(OC(=O)c2ccc(Cl)cc2)cc1 | 105% (inactive)
Cn1cnc([N+](=O)[O-])c1/C=C1\Oc2ccc(Br)cc2C1=O | 80.9% (inactive)
O=[N+]([O-])c1ccccc1CN1CCCCC1 | 89.3% (inactive)
C=C1C(=O)O[C@H]2[C@H]1CC/C(COC(=O)/C=C\C(=O)O)=C\CC[C@@]1(C)O[C@@H]21 | 110% (inactive)
Cc1cc(Cl)nc(Nc2ccccc2)n1 | 105% (inactive)
CN1CCN(Cc2ccc(NC(=O)c3[nH]ncc3Nc3ncnc4sccc34)cc2)CC1 | 15.8% (inactive)
Cc1ccc(O)c(C(=O)c2ccccc2)c1 | 103% (inactive)
CCCOC(=O)N[C@H]1CCc2c(Cl)c(OC)c(OC)c(OC)c2-c2ccc(SC)c(=O)cc21 | -18.6% (active)
COc1cc(-c2nc3ccc(C)cc3[nH]2)ccc1OCc1nnc(-c2ccc(CC(C)C)cc2)o1 | 116% (inactive)
COC(=O)C1(C)COP(=O)(NC23CC4CC(CC(C4)C2)C3)OC1 (stereo not given) | 110% (inactive)
